KB-V1 cytotox – KB-V1 MDR subline cytotoxicity | 400,000 tested, 3.4% active | KB-V1 MDR cells viability, CellTiter-Glo, 72 h | Potency, µM (titrated, usually from 46.1 µM), actives largely listed as cytotoxic; further: nearly all actives have a fitted effect of over 60% in size
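KB-V1 MDR subline cells in DMEM (phenol-red free, 10% FBS) exposed to compounds in qHTS concentration series for 72 h at 37 degrees C. Viability read by CellTiter-Glo luminescence; concentration-effect curves fitted after normalization and correction.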
HT1080 IDH1KD tx – HT-1080 IDH1 knockdown cell toxicity (counter line). 360,000 tested, 2% active. Potency, µM (highest dose often 46.1 µM), inactives show top-dose activity, negative = toxicity, hits mostly cytotoxic. HT-1080 IDH1 knockdown viability, ATP luminescence, 48 h;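 further: 0% = DMSO wells and -100% = cell-free medium wells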
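In this qHTS, HT-1080 cells depleted of IDH1 are exposed for 48 h at 37 °C to compound titrations. Toxicity is scored from CellTiter-Glo luminescence, with DMSO as full viability and medium alone as none.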
HT1080-NT tox – kills 2HG-producing HT-1080-NT fibrosarcoma cells. HT-1080-NT fibrosarcoma viability, CellTiter-Glo ATP luminescence, 48 h. Potency, µM (top dose mostly 46.1 µM), for the others: top-dose activity, negative = less viability, usual class: cytotoxic. 360,000 tested, 1.6% active;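 further: NT is the 2HG producing partner of a matched IDH1 knockdown line; 0% = DMSO-treated cells and -100% = media-only wells without cells; nearly all actives have a fitted effect of over 55% in size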
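Compounds were tested in concentration-response format on HT-1080-NT cells for 48 hours at 37 degrees C. Cell viability came from CellTiter-Glo luminescence; curves were classified by r2, response magnitude and activity.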
TDP1 cell noCPT – qHTS for Inhibitors of human tyrosyl-DNA phosphodiesterase 1 (TDP1): qHTS in cells in absence of CPT; DT40 Tdp1-/- hTDP1 cells, no CPT, ATP luminescence, 48 h; Potency, µM (doses to about 46.2 µM), inactives show at the highest dose activity change, negative = growth inhibition, most hits filed as inhibitors; 420,000 tested, 15% active; AID 686978, 2013; further: nearly all actives have a fitted effect of over 55% in size
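A cellular qHTS used chicken DT40 cells lacking endogenous Tdp1 but carrying stably transfected human TDP1. Compounds were applied without camptothecin, and cell growth kinetics were judged by ATP-dependent luminescence after ≥48 hr.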
TDP1 cell CPT – growth inhibition of DT40 Tdp1-/-;hTDP1 cells with camptothecin (screen for TDP1 inhibitors); AID 686979; 420,000 tested, 12% active; chicken DT40 Tdp1-/-;hTDP1 cells + 20 nM CPT, ATP luminescence, 48 h; Potency, µM (doses to about 46.2 µM), without a hit: at the highest dose activity change, negative = growth inhibition, actives largely listed as inhibitors; further: nearly all actives have a fitted effect of over 55% in size
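Cell growth measured by CellTiter-Glo luminescence after a minimum 48 h, 37 C compound exposure with 20 nM CPT in Tdp1-knockout DT40 cells stably expressing hTDP1, seeded 400/well; qHTS titration format.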
KB-3-1 cytotox – KB-3-1 parental cell cytotoxicity. KB-3-1 viability, CellTiter-Glo ATP luminescence, 72 h. Potency, µM (series often up to 46.1 µM), usual class: cytotoxic. 400,000 tested, 1.4% active. AID 1347075; further: nearly all actives have a fitted effect of over 60% in size
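KB-3-1 parental drug-naive adenocarcinoma cells in DMEM/10% FBS, incubated 72 h at 37 C with pin-transferred compounds across a concentration series. Viability by CellTiter-Glo luminescence; concentration-response curves fitted after normalization.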
An asterisk follows results filed as active; i = inactive; ? = inconclusive; · = no result given; ! = not active in a repeat. A selection: hits, their analogues and other compounds. The true share with any hit is near 19%. The call rests on the fitted dose curve; in most records, active means well fitted curve in the direction sought with a large enough effect; inconclusive means small, poorly fitted or top-dose-only effect, or another doubt; inactive means no such curve, though single readings can be large; an effect the other way counts as inactive or inconclusive. Unless noted, on the % scale 0 is the no-effect control and ±100 the full control effect; potency means the concentration at half of the fitted maximal effect.

SMILES | KB-V1 cytotox | HT1080 IDH1KD tx | HT1080-NT tox | TDP1 cell noCPT | TDP1 cell CPT | KB-3-1 cytotox
Nc1nc(-c2ccccc2)nc2nonc12 | i | 15% | 3% | -28% | -1% | ?
CCc1cc2c(=O)n(Cc3ccco3)c(SCC(=O)NCC3CCCO3)nc2s1 (stereo not given) | 2.6µM* | -7% | -30% | 16µM* | 15µM* | ?
CN(C)c1ncc(S(=O)(=O)c2ccccc2)c(-c2ccc(Cl)cc2Cl)n1 | 15µM* | -2% | 4% | -2% | -1% | i
COc1ccc(Cl)cc1N=Cc1c(O)c2ccccc2oc1=O | i | -13% | -13% | ? | 16µM* | i
CCOc1ccc(CCNC(=O)CS(=O)Cc2nc(-c3ccccc3C)oc2C)cc1OCC (stereo not given) | i | -8% | 0% | ? | ? | i
COc1ccc(CNC(=O)CSc2nnc(NC(=O)c3ccccc3F)s2)cc1 | i | 13% | 7% | ? | -14% | i
N=c1c2c(-c3ccccc3)c(-c3ccccc3)oc2ncn1CCCN1CCOCC1 | 23µM* | -22% | -30% | 18µM* | 21µM* | ?
Cc1[nH]c2c(ccc3ccccc32)c1C1C(CCN)C1(C)C (stereo not given) | ? | -15% | -23% | 23µM* | ? | ?
CCOc1cc2[nH]c(=S)n(Cc3ccc(C(=O)NCCCOC)cc3)c(=O)c2cc1OCC | i | 4% | -1% | 0% | -23% | i
CC1=NN(C(N)=S)C(=O)C1N=Nc1c(C)cc(C)cc1C (stereo not given) | ? | 3% | 11% | 0.58µM* | 0.52µM* | 4.6µM*
Cc1nc2scc(C)n2c(=O)c1S(=O)(=O)NCc1ccc(F)cc1 | i | -1% | -3% | -10% | -5% | i
C[C@H](CCC(=O)O)[C@H]1CC[C@@H]2[C@H]3CC[C@H]4C[C@H](O)CC[C@]4(C)[C@@H]3CC[C@@]21C | · | · | · | -11% | 2% | ·
O=C(NC1CCCCCC1)c1ccc(Cl)c(S(=O)(=O)N2CCOCC2)c1 | i | 10% | 14% | 29µM* | ? | i
CCCCNC(=O)CSc1nc2n[nH]c(C)c2c(=N)n1-c1cccc(C)c1 | · | · | · | 12µM* | 18µM* | ·
CCOc1ccc(CCNC(c2cccc(Cl)c2)c2nnc(-c3ccccc3)o2)cc1OCC (stereo not given) | i | · | · | 26µM* | 16µM* | i
CCCOc1ccc(/C=C2\SC(N)=NC2=O)cc1OC | ? | 1% | -13% | ? | -13% | i
CC(C)C[C@H](NC(=O)c1nc[nH]c1C(=O)NC1CCN(C(=O)OC(C)(C)C)CC1)C(=O)OCc1ccccc1 | ? | -29% | ? | ? | ? | ?
CC(CCc1ccccc1)NC(=O)CCC(=O)N1CCC(C(=O)O)CC1 (stereo not given) | i | 12% | 8% | -27% | 6% | i
C=CCN(C(=O)CCC(=O)Nc1cc(C)on1)C(C(=O)NC1CCCC1)c1ccc(CC)cc1 (stereo not given) | ? | -20% | -10% | 15µM* | ? | i
COc1ccc(N2CCN(C(=O)CSc3nnc(-c4ccc5[nH]c(C)c(C)c5c4)o3)CC2)cc1 | i | 15% | 0% | -29% | ? | i
O=C(c1cccs1)N1CCCc2cc(NS(=O)(=O)c3ccc(F)cc3)ccc21 | i | · | · | -79% | 21µM* | i
COC(=O)C1C(=O)c2c([nH]c(C(=O)OCC3CCCO3)c2C)CC1C (stereo not given) | i | -5% | 0% | -30% | 16µM* | i
CCc1cccc(C)c1Nc1c(-c2cccc(O)c2)nc2cnccn12 | i | · | · | ? | ? | i
Cc1nn(-c2ccccn2)c2c1C(=O)CC(C)(C)C2N=[N+]=[N-] (stereo not given) | i | -20% | -9% | ? | ? | i
Cc1cccc(NC(=O)c2cc3c([nH]c4ccccc43)c(C)n2)c1C | i | 22% | 16% | ? | 6.5µM* | i
SMILES | KB-V1 cytotox | HT1080 IDH1KD tx | HT1080-NT tox | TDP1 cell noCPT | TDP1 cell CPT | KB-3-1 cytotox
CN(CC(=O)Nc1ccc(F)c(F)c1F)C(=O)CC1CCCCC1 | 15µM* | -9% | -3% | ? | -26% | i
Cc1ccc(S(=O)(=O)NCC(=O)OC(C)C(=O)Nc2ncc(Cl)cc2Cl)cc1 (stereo not given) | i | 4% | 6% | -7% | 3% | i
Cc1noc(/C=C/N(C)C)c1S(=O)(=O)N1CCCC(C(=O)NC2CCCCC2C)C1 (stereo not given) | i | 0% | -24% | 21µM* | ? | i
Cc1ccc(SCC(=O)c2c(C)nc3ccccn23)cc1 | ? | -23% | ? | 10µM* | 21µM* | ?
O=C(NC1CCCC1)C1CCCN(S(=O)(=O)c2cccc3cccnc23)C1 (stereo not given) | i | -8% | -2% | -23% | ? | i
COc1cc(OC)c(OC)cc1CN1CCCC(C(=O)c2ccccc2SC)C1 (stereo not given) | ? | -13% | -24% | 21µM* | ? | i
O=C(Nc1nccs1)c1ccc2sc([C@H]3C[C@H](O)[C@@H](CO)O3)nc2c1 | i | 6% | 15% | ? | -28% | i
CC(C)CCn1nnnc1CN1CCN(C(c2ccccc2)c2ccccc2)CC1 | i | 0% | -14% | 18µM* | ? | i
Cc1ccccc1N(CC(=O)Nc1ccccc1C(=O)NCc1ccco1)S(=O)(=O)c1ccccc1 | i | 21µM* | ? | 16µM* | ? | 23µM*
CC1CCCCC12NC(=O)N(CC(=O)Nc1cccnc1)C2=O (stereo not given) | i | 9% | 12% | -2% | 0% | i
COc1ccc(C2Oc3cc(OC)cc(OC)c3CC2O)cc1 (stereo not given) | · | · | · | 16µM* | ? | ·
CC(=O)c1cccc(CN2CCCC(C(=O)c3ccc4c(c3)OCO4)C2)c1 (stereo not given) | i | -25% | 2% | ? | 2% | i
COc1ccc(N2CCN(C(=O)c3cc(C)on3)CC2)cc1 | ? | 8% | 15% | 11% | 2% | i
